# NCOA1 inh – human NCOA1 inhibition; AID 588354; HEK293 GAL4-SRC1 luciferase reporter, luminescence; actives 0.12% (n = 360,000); inhibition, % at 3.6 µM;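 active = inhibition above the campaign mean plus 3 SD, with each screening campaign given its own cutoff, cut at about 60% in these data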;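 also: 0% = DMSO treated cells and 100% = gossypol at 36 µM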
# EBV LMP1 NFkB – inhibitors of Epstein-Barr LMP1-induced NF-kappaB reporter | inhibition, % at 12.5 µM | actives 0.69% (n = 350,000) | AID 504558 | LMP1-induced NF-kappaB luciferase reporter cells, luminescence; in the data active = inhibition above about 41%;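 also: 0% = neutral control wells and 100% = reference inhibitor control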
# Shn3 3UTR inh – reduces Shn3 3'UTR luciferase signal in osteoblasts. Clone20 osteoblast Shn3 3'UTR firefly luciferase, 24 h. inhibition, % at 12.5 µM. actives 0.52% (n = 360,000). AID 588674;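 active = mean inhibition of at least 75% with every replicate also reaching 75%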;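 also: 0% = median of neutral control wells and 100% = pilot-screen positive control compound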
# SRC2 inh – inhibits human steroid receptor coactivator 2; Q15596; HEK293 GAL4-SRC2 luciferase reporter, luminescence; inhibition, % at 9 µM; actives 0.17% (n = 370,000); AID 651957;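 active = inhibition above the mean inhibition of all tested compounds plus 3 SD, set per campaign, cut at about 52% in these data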;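 also: 0% = DMSO treated cells and 100% = cells given Gossypol at 36 µM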
# Target sequence (Q15596 whole entry, looked up, the tested form may be a part): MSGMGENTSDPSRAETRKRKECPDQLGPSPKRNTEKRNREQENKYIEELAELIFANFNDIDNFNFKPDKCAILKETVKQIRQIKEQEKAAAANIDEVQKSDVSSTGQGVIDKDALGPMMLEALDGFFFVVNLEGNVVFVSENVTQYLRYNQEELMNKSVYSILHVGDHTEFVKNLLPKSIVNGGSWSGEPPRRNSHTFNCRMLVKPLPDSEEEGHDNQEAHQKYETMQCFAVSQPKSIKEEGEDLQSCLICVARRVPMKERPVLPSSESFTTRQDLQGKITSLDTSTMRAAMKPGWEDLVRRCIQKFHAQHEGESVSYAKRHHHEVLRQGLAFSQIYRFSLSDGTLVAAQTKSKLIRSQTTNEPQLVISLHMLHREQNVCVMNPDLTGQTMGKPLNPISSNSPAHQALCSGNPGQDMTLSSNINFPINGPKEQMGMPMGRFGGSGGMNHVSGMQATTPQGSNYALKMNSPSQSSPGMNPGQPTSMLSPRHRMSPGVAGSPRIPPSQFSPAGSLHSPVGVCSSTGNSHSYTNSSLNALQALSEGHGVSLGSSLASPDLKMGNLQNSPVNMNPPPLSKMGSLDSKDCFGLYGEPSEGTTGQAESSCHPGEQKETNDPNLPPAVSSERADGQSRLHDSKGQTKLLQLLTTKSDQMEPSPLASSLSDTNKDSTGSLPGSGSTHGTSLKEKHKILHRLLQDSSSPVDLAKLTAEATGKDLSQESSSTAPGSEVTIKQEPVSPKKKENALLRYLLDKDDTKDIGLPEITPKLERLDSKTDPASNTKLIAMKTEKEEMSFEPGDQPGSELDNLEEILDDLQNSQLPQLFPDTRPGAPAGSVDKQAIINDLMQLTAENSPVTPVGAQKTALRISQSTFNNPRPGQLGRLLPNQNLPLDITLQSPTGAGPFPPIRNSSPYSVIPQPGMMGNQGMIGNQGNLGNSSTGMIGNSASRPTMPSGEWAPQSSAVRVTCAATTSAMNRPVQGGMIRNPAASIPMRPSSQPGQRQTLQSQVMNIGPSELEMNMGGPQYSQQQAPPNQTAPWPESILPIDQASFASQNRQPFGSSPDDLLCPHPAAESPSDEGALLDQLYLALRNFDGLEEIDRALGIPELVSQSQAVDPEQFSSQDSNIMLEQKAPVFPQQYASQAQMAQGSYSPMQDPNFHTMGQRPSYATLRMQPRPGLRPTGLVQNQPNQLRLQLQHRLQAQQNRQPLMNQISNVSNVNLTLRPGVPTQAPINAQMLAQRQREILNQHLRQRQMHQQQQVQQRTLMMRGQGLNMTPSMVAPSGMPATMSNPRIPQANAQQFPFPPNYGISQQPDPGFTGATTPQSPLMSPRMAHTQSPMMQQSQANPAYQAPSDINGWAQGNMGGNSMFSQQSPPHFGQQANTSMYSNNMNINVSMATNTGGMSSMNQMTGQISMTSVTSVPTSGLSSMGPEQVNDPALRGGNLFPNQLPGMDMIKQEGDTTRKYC
# NR5A2 inv ag – inverse agonists of human LRH-1 (NR5A2) | O00482 | HEK293T StAR-luciferase reporter, LRH-1 transfected, 24 h | inhibition, % at 3.6 µM | actives 0.13% (n = 360,000) | AID 602396;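 active = inhibition above the mean inhibition of all tested compounds plus 3 SD, cut at about 73% in these data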;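 also: 0% = DMSO wells and 100% = reporter-only cells lacking LRH-1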
# SRC3 inh – inhibitors of human steroid receptor coactivator 3 (SRC3). actives 0.17% (n = 360,000). HEK293 GAL4-SRC3 luciferase reporter, luminescence. AID 588352. inhibition, % at 3.6 µM. Q9Y6Q9;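 active = inhibition above a per-campaign cutoff, the mean of all compounds plus 3 SD, cut at about 60% in these data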;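 also: 0% = DMSO-treated cells and 100% = gossypol-treated cells at 36 µM; higher means less SRC3-driven luciferase light from the GAL4 reporter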
# * hit, by the source's call; . = no result shown. Only some compounds are listed: those with a hit (about 1.2% of all), similar ones and a draw of the others.
SMILES,NCOA1 inh,EBV LMP1 NFkB,Shn3 3UTR inh,SRC2 inh,NR5A2 inv ag,SRC3 inh
COC(=O)C1=C(C(=O)OC)SC2(S1)C(C(=O)OC)=C(C(=O)OC)Sc1c2ssc1=O,-45,-20,98*,-82,29,-19
CC1=CC2OC3CC4OC(=O)C=CC=CC(=O)OCCC(C)C(O)C(=O)OCC2(CC1)C4(C)C31CO1 (centres undefined),95*,82*,98*,71*,99*,94*
C=Cc1cc(OC)c2c(c1)c(=O)oc1c2cc(OC)c2c(O)ccc(C3OC(C)C(O)C(C)(O)C3O)c21 (centres undefined),34,88*,12,66*,27,38
CCC(C)(O)C(=O)OC1C(=O)OC2CC3C(C)=CC(O)C(O)C3(C)C3C4(O)OCC23C1C(C)C4O (centres undefined),53,.,5,29,97*,71*
CC(N)C(=O)NC1C2C(=C(O)CC(O)C2O)C(=O)OC1(C)C(Cl)Cl (centres undefined),93*,85*,96*,64*,97*,91*
CN(C)CC(C(=O)Cc1ccccc1)c1ccccc1 (centres undefined),2,0,95*,47,9,26
CC1=CC2OC3CC4OC(=O)C=CC=CC(C(C)O)OCC(O)C5(C)OC5C(=O)OCC2(CC1O)C4(C)C31CO1 (centres undefined),96*,97*,98*,65*,98*,93*
COc1ccc(OC(=O)N(C)C[C@H]2OCc3cnnn3CCCC(=O)N([C@@H](C)CO)C[C@@H]2C)cc1,.,.,.,14,.,.
O=C(O)CCCOc1ccc(Cl)cc1Cl,11,59*,0,10,3,1
O=C(NCCN1CCC2(CC1)C(=O)NCN2c1ccccc1)c1ccccc1F,.,.,.,2,.,.
CC[C@]12CCN(CC3(O)CC3)C(Cc3ccc(O)cc31)C2(C)C,.,.,.,20,.,.
NC(=O)c1cn(C2OC(CO)C(O)C2O)c2ncnc(N)c12 (centres undefined),91*,81*,64,62*,98*,89*
CCCC(=O)N1c2ccc(Cl)cc2C(c2ccccc2)=NCC1C(=O)NC(C)(C)C (centres undefined),.,.,.,16,.,.
C[C@@H]1O[C@@H](O[C@H]2C[C@@H](O)[C@]3(CO)[C@@H]4C(CC[C@]3(O)C2)[C@@]2(O)CC[C@H](C3COC(=O)C3)[C@@]2(C)C[C@H]4O)[C@H](O)[C@H](O)[C@H]1O (some centres undefined),49,53*,-27,3,99*,67*
O=C(NCCN1CCC2(CC1)C(=O)NCN2c1ccccc1)c1ccc(Cl)cc1,.,.,.,-14,.,.
CCN1/C(=C/C=C/C2=[N+](CC)c3ccccc3C2(C)C)C(C)(C)c2ccccc21,72*,39,79,33,98*,82*
Cc1cc(N2CCNC[C@H]2C)ccc1N1CC[C@H](O)C1,.,.,.,15,.,.
CC1CCOC(=O)C=CC=CC(=O)OC2CC3OC4C5OC5(C)C(O)CC4(COC(=O)C1O)C2(C)C31CO1 (centres undefined),96*,87*,97*,73*,98*,93*
COc1cccc(NC2=NCCS2)c1,.,.,.,-18,.,.
COC(=O)C1CN(C#N)N(c2ccc(Cl)cc2)C12c1ccccc1-c1ccccc12 (centres undefined),-27,37,97*,.,28,73*
O=C1NCN(c2ccccc2)C12CCN(C(c1cccc3ccccc13)c1nnnn1C1CCCCC1)CC2 (centres undefined),12,.,-13,18,-12,4
N#Cc1cn(C2OC(CO)C(O)C2O)c2ncnc(N)c12 (centres undefined),45,-181,82,61*,97*,55
CN1CC[C@@H]2CN[C@H](c3ccccc3)C[C@@H]21,.,.,.,1,.,.
O=C(NN=Cc1ccc(N(CCCl)CCCl)cc1)c1cccnc1,-23,47*,-33,-6,10,-3
CC(O)C1C=CC=CC(=O)OC2CC3OC4C5OC5(C)C(O)CC4(COC(=O)C(O)C(C)CCO1)C2(C)C31CO1 (centres undefined),96*,88*,96*,73*,100*,94*
SMILES,NCOA1 inh,EBV LMP1 NFkB,Shn3 3UTR inh,SRC2 inh,NR5A2 inv ag,SRC3 inh
Cc1nc2c(=O)n(C)c(=O)nc-2n(C)n1,87*,91*,98*,75*,95*,92*
CC1(C)C[C@H]2C=C(C=O)[C@]3(C=O)C[C@]3(C)[C@H]2C1,-36,-83,97*,12,-2,47
CCOC(=O)CC[C@@H]1CC[C@]2(CCCN(Cc3cccnc3)C2)O1,.,.,.,9,.,.
O=C(NN=Cc1ccc(N(CCCl)CCCl)cc1)c1cccc([N+](=O)[O-])c1,-34,27,14,4,0,-35
CC(C)S(=O)(=O)N1Cc2ccc(Br)cc2-n2nncc2C1,.,.,.,9,.,.
CCN(CCCl)c1cc(CN(C)C)cc(NC(=O)c2ccc(C(=O)Nc3cc(CN(C)C)cc(N(CC)CCCl)c3)cc2)c1,11,87*,96*,-15,0,36
Cc1cccc(C(C)c2cnc[nH]2)c1C (centres undefined),.,.,.,18,.,.
Cc1ccc(OC(=O)N(C)C[C@H]2OCc3cnnn3CCCC(=O)N([C@@H](C)CO)C[C@@H]2C)cc1,.,.,.,-5,.,.
CCOc1cc2c(cc1OCC)-n1cccc1C(c1ccc(C(C)C)cc1)NC2 (centres undefined),1,20,90*,25,-5,-3
c1ccc(-c2nc3ccccc3nc2-c2ccc(CN3CCC(n4nnc5ccccc54)CC3)cc2)cc1,.,.,.,18,.,.
Clc1ccc(C(c2ccc(Cl)cc2)n2cc[n+](CC(OCc3ccc(Cl)cc3Cl)c3ccc(Cl)cc3Cl)c2)cc1 (centres undefined),-16,0,87*,-6,-16,0
O=c1[nH]c2ccccc2n1C1CCN(C(c2cc3ccccc3o2)c2nnnn2-c2ccc3c(c2)OCCO3)CC1 (centres undefined),44,.,36,-27,-8,24
COc1ccc([C@@H]2C[C@H]3[C@@H](CN2)CON3C)cc1,.,.,.,-11,.,.
CN1/C(=C\C=C2C(=O)NC(=O)NC2=O)C(C)(C)c2ccccc21,-7,1,18,-28,-12,-28
O=C(NC1CCCCC1)N1Cc2cc(Br)ccc2-n2nncc2C1,.,.,.,-11,.,.
O=C(Nc1ccc(OC(=O)N2CCCCC2)cc1)N1CCOCC1,44,30,60,84*,56,48
CC(C)c1oc(=O)cc2c1[C@@H](O)[C@H]1OC(=O)[C@@]3(C)CC[C@@H](O)[C@@]2(C)C13 (some centres undefined),25,0,8,-49,72,62*
CC(C)CCP(=O)(O)O,.,.,.,-10,.,.
COc1ccc2c(c1)C13CCN4CC5=CCOC6CC(=O)N2C1C6C5CC43 (centres undefined),9,.,10,-18,7,6
